Most compounds without a hit are left out; they make up all but 1.4% or so of the library.
PKM2 activator: PKM2 (human) enzyme activation; P14618; purified PKM2, Kinase-Glo ATP luminescence, activation; response scale: 0% is enzyme alone, no compound; Potency, µM (highest dose often 57.5 µM), without a hit: top-dose activation, hits mostly activators; 260,000 tested, 0.34% active; further: potency means the concentration at half of the fitted maximal effect; nearly all actives have a fitted effect of over 55% in size
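Purified hPK-M2 (>95%) run at intermediate activity with 0.1 mM ADP and 0.5 mM PEP in 50 mM imidazole pH 7.2, KCl, MgCl2; 1 h room temperature. ATP formed read by Kinase-Glo luminescence; normalized to uninhibited and no-enzyme controls.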
LDHA block: LDHA (human) enzyme inhibition; P00338; purified LDHA, NADH/diaphorase-resazurin fluorescence; hits give low values; AID 1347041; 480,000 tested, 0.15% active; activity change, % (values are at about 110 or 230 µM); in the data active means activity change below about -30%; inconclusive means mostly about -25% to -30%;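 further: plate controls were DMSO wells for no effect and wells without enzyme for full effect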
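Resorufin fluorescence (ex540/em590), read at 0 and 20 min after diaphorase/resazurin addition, reports the NADH left after a 5 min room-temperature reaction of 2 nM human LDH5 with 0.06 mM NADH and 0.2 mM pyruvate.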
TrxR1 inh: rat TrxR1 inhibition. O89049. Potency, µM (highest dose often 114 µM), for the others: at the top dose activity change, negative = inhibition, most hits filed as inhibitors. 390,000 tested, 1% active. recombinant rTrxR1, NADPH fluorescence consumption, selenite substrate; further: potency means the concentration at half of the fitted maximal effect; nearly all actives have a fitted effect of over 65% in size
Target sequence (O89049 whole entry, looked up): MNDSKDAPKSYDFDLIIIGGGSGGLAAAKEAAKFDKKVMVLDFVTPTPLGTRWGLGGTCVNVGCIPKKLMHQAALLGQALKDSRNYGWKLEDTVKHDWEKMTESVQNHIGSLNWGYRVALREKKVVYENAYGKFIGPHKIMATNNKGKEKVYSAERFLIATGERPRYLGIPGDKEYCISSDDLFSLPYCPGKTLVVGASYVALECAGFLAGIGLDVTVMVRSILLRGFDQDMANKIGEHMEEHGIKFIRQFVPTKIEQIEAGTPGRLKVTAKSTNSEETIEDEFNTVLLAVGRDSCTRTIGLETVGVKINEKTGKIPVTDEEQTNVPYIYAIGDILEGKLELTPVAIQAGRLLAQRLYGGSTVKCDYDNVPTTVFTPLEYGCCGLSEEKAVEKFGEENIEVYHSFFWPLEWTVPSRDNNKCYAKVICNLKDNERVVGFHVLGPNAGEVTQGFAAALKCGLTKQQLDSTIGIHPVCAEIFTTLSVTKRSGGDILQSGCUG
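Rat TrxR1 (90 nM in the dispensed reagent) was pre-reduced with 400 uM NADPH for 5 min at room temperature, then incubated with compound for 15 min. After 400 uM selenite was added, NADPH fluorescence (Ex 340/Em 450 nm) was followed for 8 min.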
TrxR1 substrate: substrates of rat thioredoxin reductase 1; O89049; purified TrxR1 substrate turnover, NADPH consumption readout; Potency, µM (titrated, usually from 114 µM), inactives show at the highest dose activity change, negative = substrate turnover; 390,000 tested, 0.01% active; further: potency means the concentration at half of the fitted maximal effect; nearly all actives have a fitted effect of over 50% in size
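Rat TrxR1, dispensed at 90 nM, was prereduced with 400 uM NADPH (final) for 5 min at ~22 deg C, then incubated with compound 15 min before 400 uM selenite. A first-read NADPH fluorescence drop versus no-compound background flagged substrates.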
GLS inh: inhibitors of human glutaminase (GLS); GLS enzymatic activity, qHTS titration; Potency, µM (doses to about 45.5 µM), for the others: top-dose activity change, negative = inhibition, usual class: inhibitors; 410,000 tested, 0.21% active; AID 624170; further: potency means the concentration at half of the fitted maximal effect
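Assay buffer: 45 mM KH2PO4 pH 8.2, 0.02% Tween-20. hKGA acts on L-glutamine (1 mM solution added); product glutamate is reported by an oxidase/peroxidase Amplex Red coupling, with fluorescence taken at baseline and 30 min.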
IDH1 R132H inh: inhibitors of human mutant IDH1 R132H; AID 602179; O75874; Potency, µM (titrated, usually from 76.6 µM), without a hit: at the top dose activity change, negative = inhibition, hits mostly inhibitors; 390,000 tested, 0.093% active; IDH1-R132H enzyme, NADPH consumption, diaphorase/resazurin fluorescence; further: potency means the concentration at half of the fitted maximal effect; nearly all actives have a fitted effect of over 65% in size
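IDH1-R132H (0.5 ug/mL) preincubated 30 min with compound, then NADPH (0.016 mM) and alpha-KG (2 mM) added; 80 min at RT, pH 7.5. Remaining NADPH coupled via diaphorase/resazurin to fluorescence (540/590 nm); concentration-response curves normalized to no-enzyme control.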
Starred values were filed as active, the others as inactive; ? = inconclusive; . = not tested or not shown; ! = repeats disagree; [ ] = dose if it differs, or a comment. Unless noted, the call rests on the fitted dose curve; in most records, active means well fitted curve in the direction sought with a large enough effect; inconclusive means small, poorly fitted or top-dose-only effect, or another doubt; inactive means no such curve, though single readings can be large; an effect the other way counts as inactive or inconclusive. Unless noted, on the % scale 0 is the no-effect control and ±100 the full control effect.

SMILES | PKM2 activator | LDHA block | TrxR1 inh | TrxR1 substrate | GLS inh | IDH1 R132H inh
O=C(O)/C=C/c1ccccc1Br | . | -4 | . | . | . | .
CCN1CCN(C(=O)c2ccc3c(=O)n(Cc4ccccc4OC)c(=S)[nH]c3c2)CC1 | 0% | 1 | 6% | 1% | 11µM* | 1%
O=c1c(C(c2ccc(Cl)cc2)c2c(O)nc3n(c2=O)CCCS3)c(O)nc2n1CCCS2 | 5% | 0 | ? | 2% | 2% | -5%
COc1cc(/C=N/NC(=O)NC23CC4CC(CC(C4)C2)C3)ccc1O | . | -2 | 2%[57.1 µM] | 7%[57.1 µM] | 7.9µM* | 0%
CN(C)/C=C(\C(=O)c1ccc(F)cc1F)c1nnnn1-c1ccccc1 | 16µM* | -8 | -17% | -13% | -9% | 5%
COc1ccc(C(=O)Nc2oc3ccccc3c(=O)c2-c2ccc(OC)c(OC)c2)cc1 | . | 8 | . | . | . | .
COC(=O)c1ccccc1NC(=O)CN(CCc1ccccc1)S(C)(=O)=O | 2% | -5 | 7% | 5% | 7% | 24%
CCCS(=O)(=O)N1CCN(CC2CC=CCC2)CC1 (stereo not given) | 4% | -31* | -2% | -10% | -8% | 13%
OCCn1c(CSc2nnc(-c3ccco3)n2-c2ccccc2)nc2ccc(Cl)cc21 | ? | -7 | 20µM* | 6% | -19% | 9%
CN(C)/[N+]([O-])=N/Oc1cc(F)c([N+](=O)[O-])cc1[N+](=O)[O-] | . | 9 | 20µM* | -10% | . | .
CC[N+](CC)(CC)CCCOC(=O)C1(c2ccccc2)CCCC1 | . | -6 | . | . | . | .
COC(=O)c1cccc(Cn2c(Cl)c(/C=N/Nc3ccccc3C)sc2=O)c1 | -2% | 4 | 22µM* | -13% | -2% | 1%
CCN(CC)c1ccc(C(=O)NN)cc1 | 2% | -6 | 13%[57.1 µM] | 6%[57.1 µM] | -19% | 1%
CC/C=C(/C)C(=O)NCC(c1ccsc1)N(C)C (stereo not given) | . | -17 | . | . | . | .
COc1ccc(S(=O)(=O)Nc2ccc3c(c2)CCN3C(=O)c2cccnc2)c(C)c1 | . | 3 | . | . | . | .
CC(C)(C)c1ncc(NC(=O)c2cc[n+]([O-])cc2)cn1 | . | 3 | . | . | . | .
Cc1ccc(C)c(Cn2c(CN3CCN(Cc4ccccc4)CC3)nc3c2c(=O)[nH]c(=O)n3C)c1 | . | -7 | . | . | . | .
COc1ccc(C2c3c(oc4ccccc4c3=O)C(=O)N2CCCN2CCOCC2)cc1 (stereo not given) | . | 0 | 35µM* | 3% | . | -5%
COC(=O)c1ccc(CNC(=O)c2cc(OC)cc(OC)c2)cc1 | . | 2 | . | . | . | .
CCOc1ccc(C(=O)NN2C(=O)C3C4C=CC(O4)C3C2=O)cc1 (stereo not given) | 5% | 0 | 20µM* | 4% | 0% | 6%
O=C1C=CC(=Nc2ccc3c(c2)Cc2cc(F)ccc2-3)O1 | . | -12 | 3.2µM* | 6% | 13% | 3%
O=c1c(C(c2ccc(Cl)cc2)c2c(O)nc3n(c2=O)CCS3)c(O)nc2n1CCS2 | -12% | -10 | 10µM* | 4% | 15% | 3%
CCOc1ccccc1CN1CCC(N2CCOCC2)CC1 | . | -31* | 12% | -3% | 4% | 9%
O=C(NCc1nnc2c(C(F)(F)F)cc(Cl)cn12)c1ccco1 | 14µM* | -13 | 21%[57.1 µM] | 3%[57.1 µM] | 3% | 0%
O=C(O)c1cc(Cl)c(I)c(Cl)c1 | . | 6 | . | . | . | .
SMILES | PKM2 activator | LDHA block | TrxR1 inh | TrxR1 substrate | GLS inh | IDH1 R132H inh
CNc1ncnc(Sc2nc(N)nc3nc[nH]c23)c1[N+](=O)[O-] | . | 2 | 1.3µM* | 13%[57.1 µM] | 4% | -1%
COc1ccc(C2NC(Cc3ccccc3)(C(=O)O)C3C(=O)N(c4ccccc4OC)C(=O)C23)cc1 (stereo not given) | -2% | -4 | 56µM* | 7% | 4% | -10%
Brc1cccc(OCCN2CCCCC2)c1 | 2% | -33* | 5%[57.1 µM] | 10%[57.1 µM] | 7% | 16%
CCN1CCN(C(c2ccccc2Cl)c2c(O)cc(C)n(CCOC)c2=O)CC1 (stereo not given) | . | 0 | 10µM* | -2%[57.1 µM] | 18% | 0%
COc1ccc(NS(=O)(=O)c2cccc(C(=O)N3CCc4sccc4C3)c2)cc1 | . | -2 | . | . | . | .
NS(=O)(=O)c1ccc(NCc2c(F)cccc2Cl)cc1 | -1% | -1 | -1% | -3% | 7% | 10%
CC[n+]1ccc(/C=C/c2ccc(N(C)C)cc2)c2ccccc21 | -32% | -1 | -11% | -5% | -1% | 25%
COC(=O)C1=C(C)N(CCc2ccccc2)C(=O)/C1=C\c1ccco1 | 13% | 0 | ? | -7% | 0% | 5%
O=C1/C(=C/c2cccnc2)CC/C1=C\c1cccnc1 | -1% | -6 | -7% | -3% | -3% | -6%
CCN(CC)CCN(C(=O)CCS(=O)(=O)c1ccccc1)c1nc2cc3c(cc2s1)OCO3 | -1% | 0 | 14µM* | -1% | 0% | 9%
O=C(O)c1cc(N2N=C(C(F)(F)F)/C(=C/C=C/c3ccco3)C2=O)ccc1Cl | 2% | 4 | ? | -4% | 8.9µM* | -9%
CC1=NN(c2ccc(C(=O)O)c(N)c2)C(=O)C1 | -10% | 12 | -3%[57.1 µM] | 1%[57.1 µM] | ? | -10%
O=C(CC1CCCC1)Nc1ccc2c(c1)-c1ccccc1C2 | . | 2 | . | . | . | .
CC(=O)c1sc(NC(=O)c2ccc(Cn3cc(Br)cn3)o2)nc1C | 11µM* | 2 | -30% | -3% | -11% | 4%
C=C(C)C(=O)Nc1cccc(C2=NOC3(C2)C[C@@H](C(N)=O)N(C(=O)CC(c2ccccc2)c2ccccc2)C3)c1 (stereo not given in full) | -4% | -3 | 19% | 6% | 11µM* | 0%
Cc1ccc(S(=O)(=O)CCC(=O)N2CCN(c3ccc(Cl)cc3)CC2)cc1 | 2% | -4 | 50µM* | 0% | 35% | 14%
CC(=O)Nc1cccc(C(=O)/C=C/c2ccco2)c1 | ? | 8 | ? | -13% | -12% | 0%
Cc1ccc(-c2ccc(/C=N/Nc3ccc(S(N)(=O)=O)cc3)o2)c([N+](=O)[O-])c1 | . | 59 | . | . | . | .
COCCN(C(=O)/C=C/c1cccc([N+](=O)[O-])c1)c1c(N)n(Cc2ccccc2)c(=O)[nH]c1=O | 3.2µM* | 1 | 8% | 2% | 2% | -2%
O=C(c1ccc(S(=O)(=O)Cc2ccccc2Cl)c([N+](=O)[O-])c1)N1CCOCC1 | . | -1 | 14µM* | 4% | -2% | -7%
O=C(O)c1ccc(NC2=C(n3nnc4ccccc43)C(=O)c3ccccc3C2=O)cc1 | -5% | 38 | 7.1µM* | -5% | 4% | -3%
C=C1C(=O)[C@]23C[C@H]1CCC2[C@]1(C)CCC[C@@](C)(C(=O)O)C1C[C@@H]3O (stereo not given in full) | . | -7 | . | . | 13% | .
Cc1ccc(S(=O)(=O)CCC(=O)c2ccc(O)cc2O)cc1 | 13% | -2 | 7.1µM* | -5% | 6% | -2%
CCc1ccc(C(=O)NCc2ccc(C#N)cc2)o1 | . | -1 | . | . | . | .
Cc1cc2oc(=O)cc(COC(=O)Cc3n[nH]c(=O)c4ccccc34)c2cc1C(C)C | . | 0 | . | . | . | .

Source: PubChem BioAssay
